Results filed as inconclusive are left out. A number with no mark means an inactive call. Active and inactive are the calls of the source. The call rests on the fitted dose curve; in most records, active means well fitted activation curve with a large enough effect in the signal ratio in the repeat runs (not every such curve was filed as active); inconclusive means weak or mixed curves, or effect the other way; inactive means no such curve, though single readings can be large or run the other way; the % refers to the signal ratio.
What follows are compounds tested against Peroxisome proliferator-activated receptor gamma (Homo sapiens) (UniProt P37231) (assay: qHTS assay to identify small molecule agonists of the peroxisome proliferator-activated receptor gamma (PPARg) signaling pathway (AID 743094)). Conditions: HEK293H PPARg-UAS-bla, beta-lactamase FRET ratio, 17 h; series mostly up to 57 µM; activation: at the top concentration.
Sequence of Peroxisome proliferator-activated receptor gamma (Homo sapiens) (P37231 whole entry, looked up): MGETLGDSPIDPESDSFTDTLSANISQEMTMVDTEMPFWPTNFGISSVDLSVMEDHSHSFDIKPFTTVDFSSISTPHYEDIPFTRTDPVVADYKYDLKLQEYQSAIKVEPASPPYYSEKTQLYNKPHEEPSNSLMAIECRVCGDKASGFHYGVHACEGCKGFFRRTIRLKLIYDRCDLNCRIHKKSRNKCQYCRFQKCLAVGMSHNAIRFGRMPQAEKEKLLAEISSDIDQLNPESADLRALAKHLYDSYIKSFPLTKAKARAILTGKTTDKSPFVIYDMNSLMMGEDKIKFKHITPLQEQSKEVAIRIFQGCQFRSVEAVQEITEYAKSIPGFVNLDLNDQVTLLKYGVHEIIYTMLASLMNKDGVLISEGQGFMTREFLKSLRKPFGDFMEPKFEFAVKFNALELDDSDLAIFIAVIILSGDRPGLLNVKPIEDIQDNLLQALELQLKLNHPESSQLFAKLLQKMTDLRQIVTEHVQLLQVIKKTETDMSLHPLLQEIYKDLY
Description: U.S. Tox21 Program National Center for Advancing Translational Sciences [NCATS] NIH Chemical Genomics Center [NCGC] U.S. Environmental Protection Agency [EPA] National Institutes of Environmental Health Sciences [NIEHS] National Toxicology Program [NTP] U.S. Food and Drug Administration [FDA] Tox21 Assay Overview: The peroxisome proliferator-activated receptors (PPARs) are lipid-activated transcription factors of the nuclear receptor superfamily with three distinct subtypes namely PPAR alpha, PPAR delta (also called PPAR beta) and PPAR gamma (PPARg). All these subtypes heterodimerize with Retinoid X receptor (RXR) and these heterodimers regulate transcription of various genes. PPAR-gamma receptor (glitazone receptor) is involved in the regulation of glucose and lipid metabolism. To identify the compounds that activate PPAR-gamma signaling, GeneBLAzer PPAR gamma UAS-bla HEK293H cell line (Invitrogen, Carlsbad, CA, USA) containing a beta-lactamase reporter gene under control of the control of an upstream activator sequence (UAS) stably integrated into HEK293H cells was used to screen Tox21 compound library.
Tox21 Assay Protocol Summary: PPARg-bla cells were dispensed at 3000 cells/6uL/well in 1536-well black wall/clear bottom plates using a Multidrop Combi (Thermo Fisher Scientific, Waltham, MA) dispenser. After the assay plates were incubated at 37C and 5% CO2 for 5 h, 23 nL of compounds dissolved in DMSO, positive controls or DMSO only was transferred to the assay plate by a Pintool station (Kalypsys, San Diego, CA). The assay plates were incubated at 37C for 17 h. After 1 uL of LiveBLAzerTM B/G FRET substrate was added using a Bioraptr Flying Reagent Dispenser (FRD) workstation (Beckman Coulter, Indianapolis, IN, USA), the plates were incubated at room temperature for 1 h, and fluorescence intensity was measured by an Envision plate reader (PerkinElmer, Shelton, CT).
On the % scale 0 is the no-effect control and ±100 the full control effect.

Structure (SMILES)	activation	outcome
CC1CCC(C(C)(C)S)C(=O)C1 (stereo not given)	-4.48%	
C1=CCC(c2ccccc2)CC1 (stereo not given)	2.31%	
Cc1cc(C)cc([N+](=O)[O-])c1	2.47% [at 78.9 µM]	
CCC1COC(=O)O1 (stereo not given)	-3.15%	
Cc1nc(C)nc(N2C[C@@H](C)N(c3ccnc([C@@H](C)O)n3)[C@@H](C)C2)n1	-8.66%	
CCCCC(CC)C(=O)OC(C)C (stereo not given)	2.99%	
CCCCCCCCC(=O)OCC	-0.941%	
Nc1ccc(S(=O)(=O)NC(=O)c2ccccc2)cc1	-1.37% [at 26.2 µM]	
C1=C\CC/C=C\CC/1	0.204% [at 78.9 µM]	
CC(C)(c1ccc(Oc2ccc3c(c2)C(=O)OC3=O)cc1)c1ccc(Oc2ccc3c(c2)C(=O)OC3=O)cc1	-3.04%	
CCCCOC(=O)C(=O)OCCCC	-2.44%	
C=C[Si](C)(C)O[Si](C)(C)C=C	-6.26%	
Cc1c(C(C)C)c(=O)n(-c2ccccc2)n1C	0.0412%	
CN(C1CCCCC1)S(=O)(=O)c1ccccc1N	1.51%	
NCCc1ccn[nH]1	0.53% [at 26.2 µM]	
C=CCOc1c(Br)cc(Br)cc1Br	2.73%	
C[C@H](CCC(=O)O)[C@H]1CC[C@H]2[C@@H]3[C@H](O)C[C@@H]4C[C@H](O)CC[C@]4(C)[C@H]3C[C@H](O)[C@]12C		inactive
COc1cccc2sc(N)nc12	0.869% [at 78.9 µM]	
CNCc1ccccc1	0.436%	
SCCSCCS	0.0521%	

Structure (SMILES)	activation	outcome
Cc1nc([N+](=O)[O-])cn1-c1ccc([N+](=O)[O-])cc1	-4.2%	
OCCCCCCCl	-1.54% [at 78.9 µM]	
CN(C)CCOCCN(C)CCO	-2.29%	
COCCOCCOCCOC	1.2%	
O=C(COCCOCCOCC(=O)Nc1c(I)cc(I)c(C(=O)O)c1I)Nc1c(I)cc(I)c(C(=O)O)c1I	3.64%	
Cc1ccccc1OCC1CO1 (stereo not given)	-2.16% [at 78.9 µM]	
O=C1CC[C@H](C(=O)N2CCCCC2)N1	0.778%	
Cc1cc(O)c2c(c1)C(=O)c1cccc(O)c1C2=O	-6.92%	
CCCCCCCC[Si](OCC)(OCC)OCC	-0.537%	
NS(=O)(=O)c1cc2c(cc1Cl)NC(C(Cl)Cl)NS2(=O)=O (stereo not given)	5.85% [at 26.2 µM]	
Cc1ccccc1N1CCN(CCc2nnc3n2CCCC3)CC1	-0.621%	
NC(=O)NC(=O)Cc1ccccc1	-0.0449%	
F[Si-2](F)(F)(F)(F)F		inactive
N#CCCOCCOCCC#N	5.27%	
CCc1nccnc1C	-4.53%	
CCCCC(=O)N(C)C	-1.48%	
CCC(CO)CO	3.1%	
CCOC(=O)OCC/C(SC(=O)OCC)=C(\C)N(C=O)Cc1cnc(C)nc1N	-1.54%	
O=[Si]=O	-3.36%	
CCCCCCCCCCCCCCCCI	2.51% [at 26.2 µM]	
